Experiment [1] in a line: qHTS assay for small molecule agonists of the p53 signaling pathway (AID 651631; calls by dose curve; note: nearly all actives have a fitted effect of over 15% in size). Put shortly:
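p53RE-bla HCT-116 cells; compounds 16 h, 37 °C; LiveBLAzer B/G FRET substrate 2 h RT; fluorescence intensity read-out, qHTS format.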
On the technique in general: qHTS replaces the single test concentration by a dilution series.

Experiment [2] can be described thus: qHTS assay for small molecules that induce genotoxicity in human embryonic kidney cells expressing luciferase-tagged ATAD5 - cell viability (AID 651634; calls by dose curve; note: nearly all actives have a fitted effect of over 25% in size). Summed up: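 HEK293T cells carrying luciferase-tagged ATAD5, 2,000 cells/well, exposed to compound for 15.5 hr at 37C. Viability read as live-cell protease activity by CellTiter-Fluor fluorescence after 30 min at 37C.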

Experiment [3] can be described thus: qHTS assay for small molecule disruptors of the mitochondrial membrane potential (AID 720635). Note: potency is the fitted concentration of half-maximal effect. Summed up: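 HepG2 cells (2,000/well) attached overnight at 37C, then took compound for 1 hr at 37C, 5% CO2. Mito-MPS dye was added for 30 min; fluorescence was read at 490/535 nm (monomers) and 540/590 nm (aggregates).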
Experiment [4] can be described thus: qHTS assay to test for compound auto fluorescence at 535 nm (green) in HEK293 cells (AID 720680).
A short description of experiment [5]: qHTS assay for identifying genotoxic compounds that show differential cytotoxicity against isogenic chicken DT40 cell lines with known DNA damage response pathways - wild type cell line (AID 743012). Note: nearly all actives have a fitted effect of over 60% in size. Note: potency is the fitted concentration of half-maximal effect. Put shortly:
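Wild-type DT40 cells (300/well) exposed to compounds for 40 hours at 37 C/5% CO2. Viability read by CellTiter-Glo luminescence after 30 min at room temperature.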

The nature of experiment [6]: qHTS assay for identifying genotoxic compounds that show differential cytotoxicity against isogenic chicken DT40 cell lines with known DNA damage response pathways - Rev3 mutant cell line (AID 743014). Note: nearly all actives have a fitted effect of over 55% in size.
Experiment [7] can be described thus: qHTS assay for identifying genotoxic compounds that show differential cytotoxicity against isogenic chicken DT40 cell lines with known DNA damage response pathways - Rad54/Ku70 mutant cell line (AID 743015). Note: nearly all actives have a fitted effect of over 60% in size. Note: potency is the fitted concentration of half-maximal effect.
Experiment [8] in a line: qHTS assay to identify small molecule antagonists of the thyroid receptor (TR) signaling pathway (AID 743065). Note: series mostly up to about 70 µM; nearly all actives have a fitted effect of over 55% in size. Put shortly: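 GH3.TRE-Luc rat pituitary cells carrying two TR response elements driving luciferase were plated for 4 h, given compound plus 1 nM T3 (final), and incubated 23.5 h at 37 C. ONE-Glo luminescence measured reporter inhibition; CellTiter-Fluor fluorescence tracked cytotoxicity.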

The test system of experiment [9] is thyroid hormone receptor (rat, GH3 cells). Nature of the experiment: qHTS assay to identify small molecule agonists of the thyroid receptor (TR) signaling pathway (AID 743066; calls by dose curve).
Experiment [10] can be described thus: qHTS assay to identify small molecule that activate the aryl hydrocarbon receptor (AhR) signaling pathway - cell viability counter screen (AID 743086).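 Note: HepG2 liver cells carrying the AhR DRE luciferase reporter; series mostly up to about 70 µM; nearly all actives have a fitted effect of over 45% in size.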 Put shortly:
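HepG2-AhR-luc (HG2L7.5c1) cells, 4000/well, were preincubated 5 h at 37C, exposed to compound in qHTS format for 24 hr at 37C, then given CellTiter-Fluor for 30 min; viability was read as fluorescence in the reporter wells.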

Experiment [11] addresses Nuclear receptor subfamily 1 group I member 2 (Homo sapiens) (UniProt O75469). Nature of the experiment: Human pregnane X receptor (PXR) activation by small molecules, qHTS assay (AID 1346985). Note: nearly all actives have a fitted effect of over 40% in size. Note: potency is the fitted concentration of half-maximal effect. Put shortly: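 DPX-2 cells (HepG2 co-transfected with a PXR response element and a CYP3A4-promoter luciferase construct) were seeded at 2,000 per well, rested 5 hr at 37C, then exposed to DMSO-dissolved compounds for 24 hr. Activation was read as luciferase luminescence.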

Experiment [12] can be described thus: qHTS assay to test for compound auto fluorescence at 590 nm (red) in HepG2 cells (AID 720674). Put shortly: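 Rose Bengal sodium served as the red fluorophore standard. HepG2 monolayers (overnight attachment, MEM with 10% FBS) were exposed to test compounds for 1 hr at 37 C and read at Ex 540/Em 590 nm.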
Experiment [13] can be described thus: qHTS assay to test for compound auto fluorescence at 460 nm (blue) in HEK293 cells (AID 720678). Summed up: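 Measured: blue fluorescence (Ex 405/Em 460 nm) of compound-treated HEK293 cells, incubated overnight at 37C with 5% CO2 and scaled to triamterene equivalents.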
Experiment [14] is described as follows: qHTS assay to identify small molecule antagonists of the glucocorticoid receptor (GR) signaling pathway - cell viability counter screen (AID 720693). Note: nearly all actives have a fitted effect of over 55% in size.
Experiment [15] is described as follows: qHTS assay to identify small molecule antagonists of the thyroid receptor (TR) signaling pathway - cell viability counter screen (AID 743064). Note: nearly all actives have a fitted effect of over 50% in size. Put shortly:
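GH3.TRE-Luc cells, 4 h pre-plating; cpd + T3 1 nM final; 37 °C 23.5 h; CellTiter-Fluor 30 min; fluorescence read.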

Experiment [16] addresses Estrogen receptor (Homo sapiens) (UniProt P03372). The experiment in a line: qHTS assay to identify small molecule agonists of the estrogen receptor alpha (ER-alpha) signaling pathway (AID 743075; calls by dose curve;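 note: HEK293 GripTite cells with ER-alpha and UAS-driven beta-lactamase reporter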).
A short description of experiment [17]: qHTS assay to identify small molecule antagonists of the estrogen receptor alpha (ER-alpha) signaling pathway using the BG1 cell line (AID 743080; calls by dose curve;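 note: BG1 cells stimulated with 17beta-estradiol alongside compound; series mostly up to about 70 µM; nearly all actives have a fitted effect of over 25% in size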). Put shortly: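 Quantitative HTS on the Tox21 10K library: BG1 cells with endogenous ER-alpha and ERE-luciferase reporter, 17beta-estradiol stimulation, 21.5 h compound exposure, luminescence endpoint with parallel fluorescence cytotoxicity counter-read.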

In experiment [18] the target is Peroxisome proliferator-activated receptor gamma (Homo sapiens) (UniProt P37231). Nature of the experiment: qHTS assay to identify small molecule agonists of the peroxisome proliferator-activated receptor gamma (PPARg) signaling pathway (AID 743094; active = well fitted activation curve with a large enough effect in the signal ratio in the repeat runs, not every such curve was filed as active; the % refers to the signal ratio). Put shortly: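 GeneBLAzer PPARg UAS-bla HEK293H cells were plated, rested 5 h, then exposed to compounds for 17 h at 37C. Beta-lactamase activity was read by LiveBLAzer B/G FRET substrate fluorescence after 1 h at room temperature.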

Experiment [19] is described as follows: qHTS assay to test for compound auto fluorescence at 590 nm (red) in HEK293 cell free culture (AID 720683). Put shortly:
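Tox21 10K library compounds were pinned into cell-free DMEM with 10% FBS and fluorescence was read at excitation 540 nm. Activity is expressed as Rose Bengal sodium equivalency.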

Experiment [20] deals with Glucocorticoid receptor (Homo sapiens) (UniProt P04150). The experiment in a line: qHTS assay to identify small molecule agonists of the glucocorticoid receptor (GR) signaling pathway (AID 720691; active = well fitted activation curve with a large enough effect in the signal ratio in the repeat runs, not every such curve was filed as active; the % refers to the signal ratio). Summed up:
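GR-bla HeLa cells carrying a GRE-driven beta-lactamase reporter, exposed to compounds for 18 h at 37 C. Reporter activation read as fluorescence after 2 h with LiveBLAzer B/G FRET substrate at room temperature.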

Inconclusive results are not listed. Active and inactive are the calls of the source. Unless noted, calls come from the whole dose curve; as a rule, active = well fitted curve in the direction sought with a large enough effect in the repeat runs; inconclusive = weak or mixed curves; inactive = no such curve, though single readings can be large; an effect the other way counts as inactive or inconclusive.

Estrogen receptor (Homo sapiens), sequence (P03372 whole entry, looked up): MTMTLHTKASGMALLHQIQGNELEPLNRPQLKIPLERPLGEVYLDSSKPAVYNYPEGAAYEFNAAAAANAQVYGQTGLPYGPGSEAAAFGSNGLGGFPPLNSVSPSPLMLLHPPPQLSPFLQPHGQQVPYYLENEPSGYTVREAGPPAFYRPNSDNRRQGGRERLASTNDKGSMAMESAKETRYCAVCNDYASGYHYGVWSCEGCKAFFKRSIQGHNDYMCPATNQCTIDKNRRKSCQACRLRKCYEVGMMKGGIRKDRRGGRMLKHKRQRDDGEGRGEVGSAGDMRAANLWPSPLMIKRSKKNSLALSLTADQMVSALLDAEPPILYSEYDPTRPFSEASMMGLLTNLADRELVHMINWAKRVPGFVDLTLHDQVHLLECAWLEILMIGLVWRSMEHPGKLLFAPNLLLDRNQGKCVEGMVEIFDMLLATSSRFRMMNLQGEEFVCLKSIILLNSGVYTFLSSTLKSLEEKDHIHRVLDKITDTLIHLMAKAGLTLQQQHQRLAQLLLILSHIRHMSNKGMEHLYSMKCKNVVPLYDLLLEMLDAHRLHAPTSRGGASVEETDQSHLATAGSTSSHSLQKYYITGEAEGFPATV
Peroxisome proliferator-activated receptor gamma (Homo sapiens), sequence (P37231 whole entry, looked up): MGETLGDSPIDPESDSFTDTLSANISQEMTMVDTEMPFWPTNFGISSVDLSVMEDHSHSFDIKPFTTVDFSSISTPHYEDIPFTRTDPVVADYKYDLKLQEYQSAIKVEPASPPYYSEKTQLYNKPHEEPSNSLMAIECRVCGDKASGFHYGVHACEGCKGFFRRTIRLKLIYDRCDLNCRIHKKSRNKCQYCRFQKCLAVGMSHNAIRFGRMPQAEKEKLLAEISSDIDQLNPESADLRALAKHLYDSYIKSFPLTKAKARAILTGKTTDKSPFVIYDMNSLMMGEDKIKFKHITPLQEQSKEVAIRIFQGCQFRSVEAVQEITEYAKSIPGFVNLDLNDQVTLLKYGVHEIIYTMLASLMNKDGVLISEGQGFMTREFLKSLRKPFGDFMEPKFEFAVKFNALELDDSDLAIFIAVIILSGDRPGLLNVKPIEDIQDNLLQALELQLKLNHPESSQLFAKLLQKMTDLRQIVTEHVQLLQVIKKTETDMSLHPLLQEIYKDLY
Glucocorticoid receptor (Homo sapiens), sequence (P04150 whole entry, looked up): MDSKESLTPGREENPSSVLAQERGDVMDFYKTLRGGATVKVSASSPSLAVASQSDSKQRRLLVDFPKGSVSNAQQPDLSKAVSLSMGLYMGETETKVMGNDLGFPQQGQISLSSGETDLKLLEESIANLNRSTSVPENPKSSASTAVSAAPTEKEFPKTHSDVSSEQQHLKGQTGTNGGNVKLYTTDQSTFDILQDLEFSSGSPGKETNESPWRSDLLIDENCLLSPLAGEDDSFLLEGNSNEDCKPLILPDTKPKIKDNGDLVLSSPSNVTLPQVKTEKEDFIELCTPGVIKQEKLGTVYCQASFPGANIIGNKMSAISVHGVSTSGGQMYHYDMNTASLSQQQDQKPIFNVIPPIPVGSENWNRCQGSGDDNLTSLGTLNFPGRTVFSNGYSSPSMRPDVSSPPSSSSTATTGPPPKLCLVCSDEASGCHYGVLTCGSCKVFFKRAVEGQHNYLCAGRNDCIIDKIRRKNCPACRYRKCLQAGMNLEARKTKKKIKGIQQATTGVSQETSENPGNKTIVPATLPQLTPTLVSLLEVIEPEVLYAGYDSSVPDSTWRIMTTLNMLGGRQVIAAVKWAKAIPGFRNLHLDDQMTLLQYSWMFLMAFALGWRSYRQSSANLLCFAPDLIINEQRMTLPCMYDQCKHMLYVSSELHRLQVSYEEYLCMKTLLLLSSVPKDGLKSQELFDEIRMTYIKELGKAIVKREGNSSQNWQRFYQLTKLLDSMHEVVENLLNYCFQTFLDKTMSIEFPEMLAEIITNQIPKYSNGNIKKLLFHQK

Consider `CCC(=O)O[C@@](Cc1ccccc1)(c1ccccc1)[C@@H](C)CN(C)C`, for which the Potency result in experiment [1], in experiment [2], in [3], in experiment [4], in experiment [5] and in experiment [6] was “inactive” in each case. For the same compound, the Potency result in [7], in [8], in experiment [9], in [10] and in experiment [11] was “inactive” each time.

Turning to `CN1[C@H]2CC[C@@H]1[C@@H](C(=O)O)[C@@H](OC(=O)c1ccccc1)C2`, the Potency entry in [2], in [3], in [13], in experiment [4], in [14] and in experiment [5] was “inactive” throughout. Moreover, the Potency entry in experiment [6], in experiment [7], in experiment [15], in [8], in experiment [9] and in [16] was “inactive” throughout. Moreover, the Potency result in [17], in [18] and in [11] was “inactive” in each case. Also, the outcome in experiment [12] was inactive.

For the compound `CC(=O)OO`, the Potency entry in experiment [1], in experiment [2], in [3], in experiment [4], in [14] and in [5] was “inactive” throughout. For the same compound, the Potency result in [6], in experiment [7], in experiment [15], in experiment [8], in [9] and in experiment [16] was “inactive” each time. Also, the Potency entry in experiment [17], in [10], in [18] and in experiment [11] was “inactive” in each case. Also, the result in experiment [12] and in [19] was inactive.

As to `O=C(OCCN1CCCCC1)C(O)(c1ccccc1)c1ccccc1`, the Potency result in experiment [2], in experiment [13], in experiment [4], in experiment [14], in experiment [5] and in experiment [6] was “inactive” throughout. In addition, the Potency result in experiment [7], in experiment [15], in [8], in experiment [9], in experiment [16] and in experiment [17] was “inactive” in each case. The Potency result in experiment [10], in experiment [18] and in [11] was “inactive” each time. Also, the call in experiment [12] and in [19] was inactive.

Turning to `CNC(=O)Oc1ccccc1C(=O)Nc1ccccc1`, the Potency entry in experiment [2], in experiment [13], in [4], in [20], in [14] and in [15] was “inactive” throughout. For the same compound, the Potency entry in experiment [9], in [16], in experiment [10] and in experiment [18] was “inactive” in each case. In addition, the Potency was 5.96 µM (active) in [3], 29.8 µM (active) in [5], 29.8 µM (active) in experiment [7] and 22.4 µM (active) in [11]. Further, the outcome in experiment [12] and in experiment [19] was inactive.

As for `CC(Cc1ccccc1)NC=O` (configuration not stated), the Potency result in experiment [1], in experiment [2], in [3], in experiment [13], in experiment [4] and in experiment [5] was “inactive” in each case. For the same compound, the Potency result in [6], in experiment [7], in experiment [15], in [8], in experiment [9] and in experiment [10] was “inactive” throughout. Also, the Potency entry in [18] and in experiment [11] was “inactive” throughout. The call in experiment [12] and in experiment [19] was inactive.

Regarding `CCNCC(O)c1cccc(O)c1` (configuration not stated), the Potency entry in experiment [1], in [3], in experiment [13], in experiment [4], in experiment [20] and in experiment [14] was “inactive” throughout. Also, the Potency entry in experiment [5], in experiment [6], in experiment [7], in [15], in experiment [8] and in [9] was “inactive” throughout. In addition, the Potency entry in experiment [16], in [17], in [10], in experiment [18] and in experiment [11] was “inactive” each time. The compound was called inactive in experiment [19].

For the origin of these results see PubChem BioAssay (Tox21).
